Source: PubChem BioAssay AID504652 (National Center for Advancing Translational Sciences (NCATS), 2011)
The campaign covered roughly 360,000 compounds. About 11,000 (3.1%) were called active. For the sample, actives were picked, then their nearest neighbours and some compounds at random. Unmarked numbers belong to inactive results. Rule as the data show it: active = activity change below about -30%; inactive = the rest.
% is scaled to controls: 0 for no effect and ±100 for the full control effect.

Each compound was assayed against D(1A) dopamine receptor (Homo sapiens) (UniProt P21728) (assay: Antagonist of Human D 1 Dopamine Receptor: qHTS). Settings: HEK293 TREx D1 cells, calcium flux, dopamine EC80; at 10 µM; active compounds read low.
D(1A) dopamine receptor (Homo sapiens), sequence (P21728 whole entry, looked up): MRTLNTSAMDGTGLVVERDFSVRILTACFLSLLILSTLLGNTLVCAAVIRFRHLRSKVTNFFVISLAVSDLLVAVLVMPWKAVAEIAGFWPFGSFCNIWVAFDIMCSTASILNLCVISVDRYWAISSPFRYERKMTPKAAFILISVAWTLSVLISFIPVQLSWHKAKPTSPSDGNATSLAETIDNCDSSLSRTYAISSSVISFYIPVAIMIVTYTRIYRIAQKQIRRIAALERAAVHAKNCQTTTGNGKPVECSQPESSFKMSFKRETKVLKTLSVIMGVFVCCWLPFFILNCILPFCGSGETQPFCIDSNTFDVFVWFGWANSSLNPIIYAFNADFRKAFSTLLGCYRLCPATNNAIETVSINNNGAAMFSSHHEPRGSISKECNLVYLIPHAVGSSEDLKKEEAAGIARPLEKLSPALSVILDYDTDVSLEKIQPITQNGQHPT
How it was run: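 Tetracycline-induced HEK293 Trex D1 cells, force-coupled to calcium, dye-loaded; compounds added and read 180 s, then EC80 dopamine added and calcium flux tracked kinetically another 180 s.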
With `COc1ccc(C(CC(=O)N2CCN(c3ccccc3)CC2)c2c(O)cc(OC)cc2OC)cc1` (centres undefined) the activity change, negative = inhibition was 29.6%. Compound `O=C(Cn1c(=O)nc(-c2ccccc2)c2cc(Cl)ccc21)NCc1ccc(Cl)cc1` has an activity change, negative = inhibition of 7.3%. With `Cc1ccc(Cl)cc1N(C)C(=O)Cn1nc(Cc2cccnc2)c2ccccc2c1=O` the activity change, negative = inhibition was 10.4%. With `Cc1ccc(NC(=O)CN2CCc3ccccc3C2)cc1C` the activity change, negative = inhibition was -59.1% (active). Work on `COc1ccc(S(=O)(=O)NCc2cccn2Cc2cccc(C)c2)cc1Cl` yielded an activity change, negative = inhibition of -21.8%. Compound `CC1=C(c2ccc(Cl)cc2)S(=O)(=O)N=C1N1CCN(c2cc(C)ccc2C)CC1` has an activity change, negative = inhibition of 3.21%. In the case of `Cn1nc(C(F)(F)F)c2cc(NC(=O)OCC(C)(C)C)sc21`, the activity change, negative = inhibition was -42.5% (active). Work on `O=S(=O)(c1ccc(Br)cc1)c1nnn2c1nc(NC1CCCCCC1)c1sccc12` yielded an activity change, negative = inhibition of 4.84%. For `N#C/C(=C\c1cccnc1)C(=O)Nc1ccc(SC(F)F)cc1`, the activity change, negative = inhibition was -35.7% (active). `CCOC(=O)C1=C(CN2CCc3ccccc32)NC(=O)NC1c1ccc(Cl)cc1` (centres undefined) showed an activity change, negative = inhibition of 19.3%. Work on `CC(=O)Nc1cccc(C(=O)OCC(=O)c2ccc3c(c2)OCO3)c1` yielded an activity change, negative = inhibition of -0.144%. `O=C1OC(OC(=O)c2ccccc2Br)C(N2CCOCC2)=C1Cl` (centres undefined) gave an activity change, negative = inhibition of 6.42%. With `O=C(CC(=O)Nc1ccc(Cl)c(Cl)c1)N/N=C/c1ccc(O)cc1` the activity change, negative = inhibition was -37.9% (active). For `CCc1cc(C(=O)Nc2nnc(C3CC3)s2)sc1C`, the activity change, negative = inhibition was 5.22%. For `CCCCCCn1nnc2sc(-c3ccccc3)cc2c1=O`, the activity change, negative = inhibition was 0.186%. `C#CCCCc1nc2ccccc2c(=O)n1N` was tested, and the activity change, negative = inhibition was 3.38%. Work on `CN(C)CCCN1C(=O)CSC1c1ccc([N+](=O)[O-])cc1` (centres undefined) yielded an activity change, negative = inhibition of 26.5%. In the case of `Cc1ccc(Cn2c(=O)n(CCCC(=O)NCc3ccccc3Cl)c(=O)c3ccccc32)cc1`, the activity change, negative = inhibition was 5.86%. For `CCOc1cc(C(=S)N2CCOCC2)ccc1O`, the activity change, negative = inhibition was -0.874%. In the case of `COc1cc(/C=C2\CCCc3c2nc2ccccc2c3C(=O)O)cc(Cl)c1O`, the activity change, negative = inhibition was -14.9%. For `O=C(Nc1cccc(Cl)c1)c1csnn1`, the activity change, negative = inhibition was 0.926%. For `COc1cccc(CN(C)CC2CCCN(CCc3ccc(Cl)cc3)C2)c1OC` (centres undefined), the activity change, negative = inhibition was -79.9% (active). Compound `CCCS(=O)(=O)c1c(Nc2ccccc2C)sc(C(=O)c2ccccc2)c1N` has an activity change, negative = inhibition of 0.973%. In the case of `O=[N+]([O-])c1cc(-c2nc(-c3ccccc3)no2)ccc1NCc1ccco1`, the activity change, negative = inhibition was -9.94%. Work on `Cc1nn(C(C)C(=O)Nc2ccc(C(C)C)cc2)c(=O)c2c1sc1ccccc12` (centres undefined) yielded an activity change, negative = inhibition of -14.9%. Compound `CCn1cc(C(=O)NCCO)c(=O)c2cc(F)c(N3CCN(C)CC3)cc21` has an activity change, negative = inhibition of -5.03%. For `CCN(CC)S(=O)(=O)c1ccc2c(c1)nc(CN(C)C(=O)Nc1ccc(Cl)cc1)n2C`, the activity change, negative = inhibition was -30.4% (active). For `O=C(Nc1ccc(Br)cc1)c1ccc(Br)c(S(=O)(=O)NCc2ccccc2)c1`, the activity change, negative = inhibition was -21.6%. `CSc1ncc(C(=O)NCc2ccccc2Cl)c(C(F)(F)F)n1` was tested, and the activity change, negative = inhibition was 2.06%. In the case of `CCN(CCCNC(=O)c1c(C)oc2ncn(CC(C)C)c(=O)c12)Cc1ccccc1`, the activity change, negative = inhibition was 0.919%. In the case of `COc1ccc(S(=O)(=O)N(CC(=O)NCc2ccco2)c2ccc(F)cc2)cc1`, the activity change, negative = inhibition was -3.07%. In the case of `CCOC(=O)N1CCC(Nc2c(NCCN3CCN(c4cccc(Cl)c4)CC3)c(=O)c2=O)CC1`, the activity change, negative = inhibition was -24%. `O=C1CC(c2cccc(Cl)c2)CC(O)=C1C=Nc1ccccc1` (centres undefined) was tested, and the activity change, negative = inhibition was -3.8%. `COc1ccc(C2=NOC(Cn3nc(C(=O)NCc4ccc5c(c4)OCO5)cc3-c3ccccc3)C2)cc1` (centres undefined) was tested, and the activity change, negative = inhibition was -33.6% (active). `COc1ccc([C@@H]2[C@@H]3C(=O)N(C(C)(C)C)C(=O)[C@@H]3[C@]3(Cc4ccccc4)C(=O)N(c4cccc(Br)c4)C(=O)N23)cc1` was tested, and the activity change, negative = inhibition was -34.9% (active). `CCCOc1ccc(-c2cccc(NS(=O)(=O)c3ccccc3)c2)nn1` gave an activity change, negative = inhibition of -24.2%. For `CC(C)(C)OC(=O)N1CCC(c2c(C(=O)NCCc3ccsc3)cnn2-c2ccc(F)cc2F)CC1`, the activity change, negative = inhibition was -6.33%. `O=C(Nc1ccc(S(=O)(=O)N2CCC(c3nc4ccccc4s3)CC2)cc1)c1ccccc1F` was tested, and the activity change, negative = inhibition was 11%. For `Cc1ccc(Cl)cc1NC(=O)CSc1nccn1C`, the activity change, negative = inhibition was -34.7% (active). With `CCCSC(=S)NC1CCS(=O)(=O)C1` (centres undefined) the activity change, negative = inhibition was -7.48%. `COc1ccc(-c2onc(C)c2C)cc1S(=O)(=O)NCc1cccs1` gave an activity change, negative = inhibition of -23.8%. `CC(=O)Nc1ccc(NC(=S)NC(=O)c2ccc([N+](=O)[O-])c(C)c2)cc1` showed an activity change, negative = inhibition of -2.38%. For `Cc1noc2ncnc(NCc3ccccc3Cl)c12`, the activity change, negative = inhibition was -4.33%. For `O=C(CCS(=O)(=O)c1ccc2c(c1)NC(=O)CO2)Nc1cccc(C(F)(F)F)c1`, the activity change, negative = inhibition was 1.28%. In the case of `CNC(=O)c1ccc(-c2nc(CN3CCc4ccccc43)c(C)o2)cc1`, the activity change, negative = inhibition was 6.56%. With `COc1cc(CNC(=O)c2cc3n(n2)CCCN(Cc2cccc(F)c2)C3=O)cc(OC)c1OC` the activity change, negative = inhibition was -15.1%. `COc1ccc(C(=O)c2oc3ccccc3c2NC(=O)COc2cccc(C)c2)cc1` was tested, and the activity change, negative = inhibition was -10.1%. `Cc1ccc(-n2nc(C)c3c(C)cc(=O)n(CC(=O)Nc4ccc(C(C)C)cc4)c32)cc1` gave an activity change, negative = inhibition of 14.4%. With `C=CCn1c(=S)[nH]c2scc(-c3ccco3)c2c1=O` the activity change, negative = inhibition was -62.9% (active). In the case of `CSCCC(NC(=O)c1ccccc1)C(=O)N1CCCCCCC1` (centres undefined), the activity change, negative = inhibition was -32.7% (active). In the case of `COc1ccccc1NC(=O)C1=C(C)Nc2nc(SCC(=O)c3ccc(C)cc3)nn2C1c1ccccc1C` (centres undefined), the activity change, negative = inhibition was 4.06%. Work on `Cc1ccccc1OCc1nc2c3cnn(-c4ccccc4F)c3ncn2n1` yielded an activity change, negative = inhibition of 3.88%. With `CCNC(=O)N1CCNC(=O)C1CC(=O)Nc1ccc(C(=O)OCC)cc1` (centres undefined) the activity change, negative = inhibition was 11.7%. For `OCc1cnc(SCc2ccc(F)cc2)n1Cc1ccc(F)cc1`, the activity change, negative = inhibition was -1.85%. In the case of `Cc1ccc(C)c(N2CCN(C(=O)C3CCC(CNS(=O)(=O)c4cccs4)CC3)CC2)c1` (centres undefined), the activity change, negative = inhibition was 16.1%. With `Cc1ccc(C)c(N2C(=O)N(Cc3c(F)cccc3Cl)c3ccccc3S2(=O)=O)c1` the activity change, negative = inhibition was -19.3%. With `O=S(=O)(NCCc1ccc(F)cc1)c1cccc2cccnc12` the activity change, negative = inhibition was -44.7% (active). `CCSc1ccccc1C(=O)Nc1ccc2c(c1)OCO2` showed an activity change, negative = inhibition of 10%. With `O=C(NCc1ccco1)c1cccn2c(=O)c3c4c(sc3nc12)CCCC4` the activity change, negative = inhibition was -112% (active).
